# According to paper PMC9911399, “Two distinct binding modes provide the RNA-binding protein RbFox with extraordinary sequence specificity”:
# Numbering of substitutions follows the chain as printed; changes in the protein carry UniProt numbers. The full ranking holds about 16,000 sequences; the median of “ka relative to ugcaugu” is about 0.0091, and the highest 2% start at about 0.032. The list comes from a sample in which the highest values are over-represented; it also holds similar and randomly drawn sequences.
# T1: RBFOX1 RRM (Homo sapiens, UniProt Q9NWB1 109-208)
# T1 sequence: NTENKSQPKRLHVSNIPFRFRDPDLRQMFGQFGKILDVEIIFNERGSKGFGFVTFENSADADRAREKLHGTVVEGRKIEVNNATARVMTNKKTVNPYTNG
# B1: UGGGUAG (DNA:RNA)
# RNA: GGGAGACCGGAAUUCAGAUUGUCCUGGGUAGUUAAAUCCCGUCGUAGCCACCA
# DNA 1: CAATCTGAATTCCGGTCTCCC
# DNA 2: TGGTGGCTACGACGGGATT
# B2: CCCAAGA (DNA:RNA)
# RNA: GGGAGACCGGAAUUCAGAUUGUCCCCCAAGAUUAAAUCCCGUCGUAGCCACCA
# DNA 1: CAATCTGAATTCCGGTCTCCC
# DNA 2: TGGTGGCTACGACGGGATT
# B3: UCGCCGG (DNA:RNA)
# RNA: B1 RNA with G26C, G28C, U29C, A30G
# DNA 1: CAATCTGAATTCCGGTCTCCC
# DNA 2: TGGTGGCTACGACGGGATT
# B4: CUAGUGU (DNA:RNA)
# RNA: B2 RNA with C26U, C27A, A28G, A29U, A31U
# DNA 1: CAATCTGAATTCCGGTCTCCC
# DNA 2: TGGTGGCTACGACGGGATT
# B5: UGCUCCU (DNA:RNA)
# RNA: B1 RNA with G27C, G28U, U29C, A30C, G31U
# DNA 1: CAATCTGAATTCCGGTCTCCC
# DNA 2: TGGTGGCTACGACGGGATT
# B6: GAUCGAC (DNA:RNA)
# RNA: B1 RNA with U25G, G26A, G27U, G28C, U29G, G31C
# DNA 1: CAATCTGAATTCCGGTCTCCC
# DNA 2: TGGTGGCTACGACGGGATT
# B7: GAGAGCC (DNA:RNA)
# RNA: B2 RNA with C25G, C26A, C27G, A29G, G30C, A31C
# DNA 1: CAATCTGAATTCCGGTCTCCC
# DNA 2: TGGTGGCTACGACGGGATT
# B8: GCAAUGU (DNA:RNA)
# RNA: B2 RNA with C25G, C27A, A29U, A31U
# DNA 1: CAATCTGAATTCCGGTCTCCC
# DNA 2: TGGTGGCTACGACGGGATT
# B9: ACGCAUG (DNA:RNA)
# RNA: B2 RNA with C25A, C27G, A28C, G30U, A31G
# DNA 1: CAATCTGAATTCCGGTCTCCC
# DNA 2: TGGTGGCTACGACGGGATT
# B10: GCCAUGU (DNA:RNA)
# RNA: B2 RNA with C25G, A29U, A31U
# DNA 1: CAATCTGAATTCCGGTCTCCC
# DNA 2: TGGTGGCTACGACGGGATT
# B11: GCAUUGU (DNA:RNA)
# RNA: B2 RNA with C25G, C27A, A28U, A29U, A31U
# DNA 1: CAATCTGAATTCCGGTCTCCC
# DNA 2: TGGTGGCTACGACGGGATT
# B12: CCGCAUG (DNA:RNA)
# RNA: B2 RNA with C27G, A28C, G30U, A31G
# DNA 1: CAATCTGAATTCCGGTCTCCC
# DNA 2: TGGTGGCTACGACGGGATT
# B13: GCAUAGU (DNA:RNA)
# RNA: B2 RNA with C25G, C27A, A28U, A31U
# DNA 1: CAATCTGAATTCCGGTCTCCC
# DNA 2: TGGTGGCTACGACGGGATT
# B14: ACGCAUA (DNA:RNA)
# RNA: B2 RNA with C25A, C27G, A28C, G30U
# DNA 1: CAATCTGAATTCCGGTCTCCC
# DNA 2: TGGTGGCTACGACGGGATT
# B15: ACGCAUC (DNA:RNA)
# RNA: B2 RNA with C25A, C27G, A28C, G30U, A31C
# DNA 1: CAATCTGAATTCCGGTCTCCC
# DNA 2: TGGTGGCTACGACGGGATT
# B16: CGCAUGU (DNA:RNA)
# RNA: B2 RNA with C26G, A29U, A31U
# DNA 1: CAATCTGAATTCCGGTCTCCC
# DNA 2: TGGTGGCTACGACGGGATT
# B17: GCAUGUU (DNA:RNA)
# RNA: B2 RNA with C25G, C27A, A28U, A29G, G30U, A31U
# DNA 1: CAATCTGAATTCCGGTCTCCC
# DNA 2: TGGTGGCTACGACGGGATT
# B18: CCCCGCA (DNA:RNA)
# RNA: B2 RNA with A28C, A29G, G30C
# DNA 1: CAATCTGAATTCCGGTCTCCC
# DNA 2: TGGTGGCTACGACGGGATT
# B19: CGCAUUG (DNA:RNA)
# RNA: B2 RNA with C26G, A29U, G30U, A31G
# DNA 1: CAATCTGAATTCCGGTCTCCC
# DNA 2: TGGTGGCTACGACGGGATT
# B20: UCCGUCU (DNA:RNA)
# RNA: B1 RNA with G26C, G27C, A30C, G31U
# DNA 1: CAATCTGAATTCCGGTCTCCC
# DNA 2: TGGTGGCTACGACGGGATT
# Target: T1, RBFOX1 RRM
# Assay: EMSA; HiTS-Eq, 1 nM pool, 10 min; buffer printed only for the single-RNA assays: 10 mM Tris pH 7.5, 150 mM NaCl, 3.4 mM EDTA, 0.001% NP-40, 30 C
# Details: tags: His6 N-terminal (pET28a); label: 5' 32P
# Method in brief: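 Purified wild-type or mutant RbFox RRM at increasing concentrations was equilibrated with 1 nM of 5′-radiolabelled RNA carrying 7 randomized nucleotides for 10 min in 50 µL. Unbound RNA was separated by 8% native PAGE and sequenced. Relative association constants came from read-count changes of each RNA species compared with the control reaction, normalised to the cognate motif.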
row,Binder,binding signal
1,B1,0.0258 KA relative to UGCAUGU
2,B2,0.00241 KA relative to UGCAUGU
3,B3,0.0169 KA relative to UGCAUGU
4,B4,0.0159 KA relative to UGCAUGU
5,B5,0.0145 KA relative to UGCAUGU
6,B6,0.0165 KA relative to UGCAUGU
7,B7,0.0145 KA relative to UGCAUGU
8,B8,0.01 KA relative to UGCAUGU
9,B9,0.697 KA relative to UGCAUGU
10,B10,0.0117 KA relative to UGCAUGU
11,B11,0.0129 KA relative to UGCAUGU
12,B12,0.806 KA relative to UGCAUGU
13,B13,0.0104 KA relative to UGCAUGU
14,B14,0.00394 KA relative to UGCAUGU
15,B15,0.00881 KA relative to UGCAUGU
16,B16,0.735 KA relative to UGCAUGU
17,B17,0.635 KA relative to UGCAUGU
18,B18,0.0132 KA relative to UGCAUGU
19,B19,0.0131 KA relative to UGCAUGU
20,B20,0.0154 KA relative to UGCAUGU
